The values that follow come from article PMC5700166.

Common to all, as to experiment: protein-binding microarray (PBM); PBM: ~300 nM protein, 6 mM HEPES pH 7.8, 80 mM KCl, 0.5 mM EDTA, 0.5 mM EGTA, 6% glycerol, 35 ng/ul poly-dIdC, 1% milk, 1 h, room temperature; Ap Aiptasia and Nv Nematostella (sea anemones) / Co Capsaspora / Aq Amphimedon (sponge) / Dm Drosophila / Hu human; RHD is the Rel homology domain; high values mean tight binding
Conditions in all cases: dsDNA, one strand shown

One assay concerns the target T1, GST-Ap-NF-kB RHD (Exaiptasia pallida (Aiptasia), UniProt A0A913YAJ5 2-422).
T1 sequence: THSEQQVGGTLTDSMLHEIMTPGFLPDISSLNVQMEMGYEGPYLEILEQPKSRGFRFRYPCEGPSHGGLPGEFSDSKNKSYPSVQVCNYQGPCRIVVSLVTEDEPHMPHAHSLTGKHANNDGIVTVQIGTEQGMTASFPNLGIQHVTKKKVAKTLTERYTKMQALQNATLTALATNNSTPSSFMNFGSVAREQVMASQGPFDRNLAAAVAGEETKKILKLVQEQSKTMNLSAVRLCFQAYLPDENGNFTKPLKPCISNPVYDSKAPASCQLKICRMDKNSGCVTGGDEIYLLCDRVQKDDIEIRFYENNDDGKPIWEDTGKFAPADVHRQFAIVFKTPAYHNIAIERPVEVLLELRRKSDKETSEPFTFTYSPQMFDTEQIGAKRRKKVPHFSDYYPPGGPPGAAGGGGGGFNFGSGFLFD

Assay [1] addresses T2, GST-Nv-NF-kB (Cys allele) (Nematostella vectensis, UniProt E5G601 2-411).
T2 sequence: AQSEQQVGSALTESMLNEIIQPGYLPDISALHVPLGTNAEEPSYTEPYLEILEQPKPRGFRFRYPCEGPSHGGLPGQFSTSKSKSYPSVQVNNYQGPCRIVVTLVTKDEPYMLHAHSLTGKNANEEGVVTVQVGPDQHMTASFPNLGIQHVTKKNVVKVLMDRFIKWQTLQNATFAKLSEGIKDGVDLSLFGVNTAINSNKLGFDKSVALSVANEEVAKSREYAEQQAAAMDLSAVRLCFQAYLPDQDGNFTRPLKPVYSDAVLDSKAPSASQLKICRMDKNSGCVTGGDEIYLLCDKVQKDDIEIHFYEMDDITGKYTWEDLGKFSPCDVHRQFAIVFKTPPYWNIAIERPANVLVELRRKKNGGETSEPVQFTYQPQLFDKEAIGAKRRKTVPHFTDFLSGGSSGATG

A further assay addresses T3, GST-Co-NF-kB (Capsaspora owczarzaki, UniProt F1ARL5 200-546).
T3 sequence: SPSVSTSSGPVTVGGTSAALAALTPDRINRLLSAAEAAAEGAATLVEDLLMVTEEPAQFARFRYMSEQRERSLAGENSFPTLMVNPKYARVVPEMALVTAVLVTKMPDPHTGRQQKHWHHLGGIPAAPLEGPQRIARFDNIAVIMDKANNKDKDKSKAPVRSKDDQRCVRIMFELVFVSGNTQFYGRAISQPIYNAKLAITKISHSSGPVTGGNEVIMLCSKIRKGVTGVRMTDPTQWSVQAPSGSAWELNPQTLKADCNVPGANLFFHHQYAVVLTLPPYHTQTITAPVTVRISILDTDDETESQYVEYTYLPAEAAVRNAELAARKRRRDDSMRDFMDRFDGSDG

The target in a further assay is T4, GST-Dm-Relish (Drosophila melanogaster, UniProt Q94527 99-473).
T4 sequence: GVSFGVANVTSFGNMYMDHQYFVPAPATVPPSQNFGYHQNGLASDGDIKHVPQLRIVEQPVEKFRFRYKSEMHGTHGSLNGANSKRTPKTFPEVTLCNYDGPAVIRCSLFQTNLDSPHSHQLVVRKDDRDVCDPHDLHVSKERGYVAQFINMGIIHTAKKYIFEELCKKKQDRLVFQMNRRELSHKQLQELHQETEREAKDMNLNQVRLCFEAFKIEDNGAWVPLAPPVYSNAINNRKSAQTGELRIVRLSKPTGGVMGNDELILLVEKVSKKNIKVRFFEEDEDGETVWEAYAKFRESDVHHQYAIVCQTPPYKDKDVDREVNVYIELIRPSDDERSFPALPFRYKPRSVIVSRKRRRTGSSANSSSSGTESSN

For the next assay, the target named is T5, GST-Aq-NF-kB (Amphimedon queenslandica, UniProt A9Y5G7 2-389).
T5 sequence: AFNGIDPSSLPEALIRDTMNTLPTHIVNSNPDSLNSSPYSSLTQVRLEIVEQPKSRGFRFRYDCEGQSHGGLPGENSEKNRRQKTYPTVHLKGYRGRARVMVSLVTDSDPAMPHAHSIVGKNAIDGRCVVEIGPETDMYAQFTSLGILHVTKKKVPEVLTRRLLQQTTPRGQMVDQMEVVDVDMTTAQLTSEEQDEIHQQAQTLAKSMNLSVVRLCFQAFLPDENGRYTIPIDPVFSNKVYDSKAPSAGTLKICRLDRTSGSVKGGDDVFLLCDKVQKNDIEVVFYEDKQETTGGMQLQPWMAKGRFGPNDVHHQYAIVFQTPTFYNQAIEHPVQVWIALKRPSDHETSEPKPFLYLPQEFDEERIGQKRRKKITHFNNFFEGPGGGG

For the next assay, the target named is GST-Hu-p50 (Homo sapiens, UniProt P19838 7-356).
GST-Hu-p50, sequence (P19838 7-356): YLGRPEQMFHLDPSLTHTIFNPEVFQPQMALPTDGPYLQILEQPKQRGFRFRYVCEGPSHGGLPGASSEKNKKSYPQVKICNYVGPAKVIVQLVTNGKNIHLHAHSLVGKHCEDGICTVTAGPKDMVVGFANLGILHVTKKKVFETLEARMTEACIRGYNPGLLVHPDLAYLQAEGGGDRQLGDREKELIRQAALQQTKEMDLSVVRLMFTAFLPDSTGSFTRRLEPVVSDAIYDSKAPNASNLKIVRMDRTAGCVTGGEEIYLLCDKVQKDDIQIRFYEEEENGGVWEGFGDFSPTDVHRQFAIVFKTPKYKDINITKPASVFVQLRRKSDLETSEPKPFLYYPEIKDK

With “CCGATTAACATCAAGGGGGATACTGATGTTAATCGGGTCTTGATTCGCTTGACGCTGCTG”, the binding signal with GST-Ap-NF-kB RHD turned out to be 6.74 z-score; in assay [1] it was 4.59 z-score; with GST-Co-NF-kB it was 4.72 z-score; with GST-Dm-Relish, 3.41 z-score; with GST-Aq-NF-kB it was 4.99 z-score; with GST-Hu-p50, 5.48 z-score.
Consider “CCGATTAACATCAGGGGGAACACTGATGTTAATCGGGTCTTGATTCGCTTGACGCTGCTG”, for which the binding signal with GST-Ap-NF-kB RHD came to 6.57 z-score; in assay [1] it was 5.66 z-score; in the assay with GST-Co-NF-kB it was 8.64 z-score; with GST-Dm-Relish, 6.58 z-score; with GST-Aq-NF-kB, 5.54 z-score; with GST-Hu-p50, 5.28 z-score.
In the case of “CCGATTAACATCAAAAAATCCCTTGATGTTAATCGGGTCTTGATTCGCTTGACGCTGCTG”, the binding signal with GST-Ap-NF-kB RHD turned out to be 6.16 z-score; in assay [1] it was 7.58 z-score; with GST-Co-NF-kB, 1.77 z-score; with GST-Dm-Relish it was 8.1 z-score; with GST-Aq-NF-kB it was 7.46 z-score; with GST-Hu-p50, 5.47 z-score.
Turning to “CCGATTAACATCAGGGGGTTCACTGATGTTAATCGGGTCTTGATTCGCTTGACGCTGCTG”, the binding signal with GST-Ap-NF-kB RHD turned out to be 5.94 z-score; in assay [1] it was 4.09 z-score; with GST-Co-NF-kB it was 2.91 z-score; in the assay with GST-Dm-Relish, 10.4 z-score; in the assay with GST-Aq-NF-kB, 5.84 z-score; in the assay with GST-Hu-p50 it was 5.34 z-score.
On to “CCGATTAACATCAGGGAGTTTACTGATGTTAATCGGGTCTTGATTCGCTTGACGCTGCTG”, for which the binding signal amounted to 3.14 z-score with GST-Ap-NF-kB RHD; 4.14 z-score in assay [1]; 1.37 z-score with GST-Co-NF-kB; 5.53 z-score with GST-Dm-Relish; 5.6 z-score with GST-Aq-NF-kB; 4.19 z-score with GST-Hu-p50.
Take “CCGATTAACATCAGGAGTCCCCCTGATGTTAATCGGGTCTTGATTCGCTTGACGCTGCTG”: the binding signal worked out at 8.32 z-score with GST-Ap-NF-kB RHD; 6.17 z-score in assay [1]; 4.42 z-score with GST-Co-NF-kB; 8.71 z-score with GST-Dm-Relish; 6.95 z-score in the assay with GST-Aq-NF-kB; 5.55 z-score with GST-Hu-p50.
With “CCGATTAACATCAGGGGGGGACATGATGTTAATCGGGTCTTGATTCGCTTGACGCTGCTG”, the binding signal with GST-Ap-NF-kB RHD was found to be 5.67 z-score; in assay [1] it was 5.09 z-score; in the assay with GST-Co-NF-kB, 7.08 z-score; with GST-Dm-Relish it was 3.75 z-score; with GST-Aq-NF-kB, 4.34 z-score; with GST-Hu-p50 it was 4.11 z-score.
“CCGATTAACATCACCCCGCCCCCTGATGTTAATCGGGTCTTGATTCGCTTGACGCTGCTG”: the binding signal was 4.32 z-score in the assay with GST-Ap-NF-kB RHD; 3.28 z-score in assay [1]; 3.91 z-score in the assay with GST-Co-NF-kB; 4.16 z-score with GST-Dm-Relish; 4.28 z-score in the assay with GST-Aq-NF-kB; 4.24 z-score in the assay with GST-Hu-p50.
Regarding “CCGATTAACATCACGCATCCCCCTGATGTTAATCGGGTCTTGATTCGCTTGACGCTGCTG”, the binding signal with GST-Ap-NF-kB RHD was found to be 6.1 z-score; in assay [1] it was 4.9 z-score; with GST-Co-NF-kB, 4.65 z-score; with GST-Dm-Relish, 3.44 z-score; with GST-Aq-NF-kB, 4.33 z-score; with GST-Hu-p50, 5.14 z-score.
For the sequence “CCGATTAACATCAGAAAAATCCCTGATGTTAATCGGGTCTTGATTCGCTTGACGCTGCTG”, the binding signal in the assay with GST-Ap-NF-kB RHD came to 5.42 z-score; in assay [1], 6.84 z-score; with GST-Co-NF-kB, 2.27 z-score; with GST-Dm-Relish it was 9.03 z-score; with GST-Aq-NF-kB, 7.2 z-score; in the assay with GST-Hu-p50 it was 5.46 z-score.
Consider “CCGATTAACATCAGGGGACGTTATGATGTTAATCGGGTCTTGATTCGCTTGACGCTGCTG”, for which the binding signal with GST-Ap-NF-kB RHD is 4.77 z-score; in assay [1], 5 z-score; with GST-Co-NF-kB, 3.19 z-score; with GST-Dm-Relish, 2.7 z-score; with GST-Aq-NF-kB, 4.72 z-score; with GST-Hu-p50, 4.56 z-score.
On to “CCGATTAACATCAGGGATGCCCCTGATGTTAATCGGGTCTTGATTCGCTTGACGCTGCTG”, for which the binding signal with GST-Ap-NF-kB RHD is 6.96 z-score; in assay [1], 8.09 z-score; in the assay with GST-Co-NF-kB, 1.84 z-score; with GST-Dm-Relish, 9.08 z-score; in the assay with GST-Aq-NF-kB it was 8.39 z-score; in the assay with GST-Hu-p50, 5.89 z-score.
